The record followed here is publication PMC6919601, “Identification of Plasmodium dipeptidyl aminopeptidase allosteric inhibitors by high throughput screening” (PLoS ONE, 2019).

Molecules are shown by their SMILES. In all, about 110,000 compounds went through this assay and about 230 (0.21%) showed an effect of 50% or more. The list comes from a sample in which strong results are over-represented; it also holds similar structures and randomly drawn compounds.
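Also: 30 min substrate incubation versus DMSO and 10 µM JCP410 controls.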

In the assay the target is DPAP1 (Plasmodium falciparum, UniProt Q8IIJ9). In words: primary screen, percent inhibition; read by cleavage of a fluorogenic dipeptide substrate; higher = more effect of the substance. Further details: species or system P. falciparum D10 trophozoite lysates; single well.
Chain of DPAP1 (Q8IIJ9 whole entry, looked up): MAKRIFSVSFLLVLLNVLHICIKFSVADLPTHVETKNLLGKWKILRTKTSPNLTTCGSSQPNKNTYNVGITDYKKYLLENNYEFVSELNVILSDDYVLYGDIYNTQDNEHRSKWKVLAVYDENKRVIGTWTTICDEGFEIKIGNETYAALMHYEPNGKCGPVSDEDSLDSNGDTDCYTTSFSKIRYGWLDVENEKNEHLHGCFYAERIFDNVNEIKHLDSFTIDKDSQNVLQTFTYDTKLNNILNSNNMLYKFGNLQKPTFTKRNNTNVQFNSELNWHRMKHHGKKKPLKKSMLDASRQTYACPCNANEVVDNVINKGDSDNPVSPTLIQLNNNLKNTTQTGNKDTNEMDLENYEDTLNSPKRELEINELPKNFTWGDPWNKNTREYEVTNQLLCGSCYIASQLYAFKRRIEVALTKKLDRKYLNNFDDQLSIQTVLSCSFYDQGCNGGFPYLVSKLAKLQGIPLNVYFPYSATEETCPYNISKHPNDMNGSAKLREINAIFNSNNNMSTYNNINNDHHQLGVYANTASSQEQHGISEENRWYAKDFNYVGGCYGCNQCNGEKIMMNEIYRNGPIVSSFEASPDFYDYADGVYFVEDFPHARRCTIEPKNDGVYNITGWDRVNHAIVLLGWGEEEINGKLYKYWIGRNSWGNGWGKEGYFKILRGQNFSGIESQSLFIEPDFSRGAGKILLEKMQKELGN
As for `C=C(C)COc1ccc2cc(-c3nc4ccccc4s3)c(=O)oc2c1`, the “% Inhibition @ 10 uM” value was determined as 6.22%.
Then `CCOc1ccc(C2c3c(-c4ccccc4O)n[nH]c3C(=O)N2Cc2ccco2)cc1OC` (stereo not drawn), with 0.366%; and `Cc1ccc(S(=O)(=O)Nc2nc3ccccc3nc2N2CCCCC2)cc1`, with -0.969%; and `CCCCCCc1cc2cc(C#N)c(=O)oc2cc1O`, with 67.5%.
The same measure for `O=C(CCc1nnc2n(CCc3ccccc3)c(=O)c3ccccc3n12)N1CCOCC1`: 0.981%.
The same measure for `Cn1c(=O)c2nc(-c3ccccc3)c(-c3ccccc3)nc2n(C)c1=O`: 4.03%; for `CCCNC(=O)c1cc2n(n1)C(C(F)(F)F)CC(c1ccc(Br)cc1)N2` (stereo not drawn): -0.67%; for `N#CC1=C2SCN(Cc3cccnc3)CN2C(=O)CC1c1ccc(F)cc1` (stereo not drawn): 55.3%.
As for `N#Cc1c(C(F)(F)F)cc(-c2cccs2)nc1S`, the “% Inhibition @ 10 uM” value came out at 88.5%.
Then `Cc1ccc(C(C)C)c(OCC(O)CN2CC(C)OC(C)C2)c1` (stereo not drawn), with -1.15%.
The same measure for `CCOC(=O)N1CCN(C(=O)CSc2nc(-c3ccc(C)cc3)cn2-c2ccc(OC)cc2)CC1`: 77.3%; for `COc1cccc2c(O)c(C(=O)O)cnc12`: 0.51%.
Then `O=C(CN1CCOCC1)c1c[nH]c2ccccc12`, with 7.5%; and `Cc1cc(C)c2c(-n3cccc3)nn(CC(=O)N3CCCCCC3)c2n1`, with -3.52%; and `CCOC(=O)C1=C(CN2CCN(C(=O)OCC)CC2)NC(=O)NC1c1cccc(OC)c1OC` (stereo not drawn), with 2.12%.
As for `C=CCOCC(O)CSc1nc(C)cc(C)n1` (stereo not drawn), the “% Inhibition @ 10 uM” value is listed as 3.48%.
Regarding `COC(=O)C(O)(c1ccc(N)cc1)C(F)(F)F` (stereo not drawn), the “% Inhibition @ 10 uM” value was 0.937%.
The same measure for `CC(C)CNCC(=O)Nc1sc2c(c1C(=O)Nc1ccc(Br)cc1)CCC2`: -6.07%; for `Cc1cccc(CCNC(=O)c2cc3c(s2)-c2ccccc2OC3)c1`: -4.85%.
The same measure for `CC(C)n1c(-c2ccc(C(=O)N3CCN(C)CC3)cc2)nc2ccccc21`: 83.9%; for `Cc1ccccc1-n1cc(-c2ccc3c(c2)OCO3)nc1S`: 83.7%.
The same measure for `COc1ccc(C(=O)NCc2nnc(SCC(=O)Nc3nnc(C)s3)o2)cc1`: 84%.
With `CC(C)CC(=O)Nc1ccc(-c2nc3cc(Cl)ccc3o2)cc1`, the “% Inhibition @ 10 uM” value amounted to -1.57%.
Then `COc1ccc(-n2c3c(c(=O)[nH]c2=O)C(NC(=O)c2ccc(F)cc2)(C(F)(F)F)C(=O)N3)cc1` (stereo not drawn), with 3.57%; and `CCc1cc2c(cc3c(=O)n(CC(=O)NCCc4ccc(OC)c(OC)c4)nc(CC)n32)s1`, with 3.29%.
Then `CCOC(=O)C1=C(O)/C(=C\c2cc(C)n(-c3ccccc3C(=O)OC)c2C)N=C1C`, with 3.47%.
Turning to `CC1=C(C)CC(C(=O)NCc2ccc(F)cc2)C(C(=O)O)C1` (stereo not drawn), the “% Inhibition @ 10 uM” value worked out at 8.6%.
